Assay results from PubChem BioAssay AID1159580 (chemical genetic matrix, 2015).
“And” between values parts separate entries of the source, which are not always exact repeats. Equal entries are not always repeated. Screen size: about 5,500 compounds; about 2,000 (36%) were called active. Another 18% or so got no clear call; they are omitted. Rule as the data show it: active = normalized growth mostly below about 0.91 (no sharp cut-off); inconclusive = no clear call, values can overlap the other calls; inactive = mostly above about 0.92. Some of the results follow.

Assay: chemical genetic growth profiling, strain panel (AID 1159580);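 also: tested at 20 µM; growth read once vehicle control cultures reached saturation at 30 °C; 1 = growth at the plate median or of vehicle wells; lower values mean less growth of the strain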
Settings: growth OD
[1] = S. cerevisiae deletion strains, locus YAL013W, strain DEP1, active compounds read low
[2] = S. cerevisiae deletion strains, locus YBR229C, strain ROT2, active compounds read low
[3] = S. cerevisiae deletion strains, locus YDL101C, strain DUN1, active compounds read low
[4] = S. cerevisiae deletion strains, locus YEL061C, strain CIN8, active compounds read low
[5] = S. cerevisiae deletion strains, locus YGR078C, strain PAC10, active compounds read low
[6] = S. cerevisiae deletion strains, locus YGR229C, strain SMI1, active compounds read low
[7] = S. cerevisiae deletion strains, locus YHR030C, strain SLT2, active compounds read low
[8] = S. cerevisiae deletion strains, locus YKL190W, strain CNB1, active compounds read low
[9] = S. cerevisiae deletion strains, locus YLR039C, strain RIC1, active compounds read low
[10] = S. cerevisiae deletion strains, locus YMR307W, strain GAS1, active compounds read low
[11] = S. cerevisiae deletion strains, locus YNL153C, strain GIM3, active compounds read low
[12] = S. cerevisiae deletion strains, locus YOL006C, strain TOP1, active compounds read low
[13] = S. cerevisiae deletion strains, locus YPL241C, strain CIN2, active compounds read low
[14] = S. cerevisiae deletion strains, locus YHR079C, strain IRE1, active compounds read low
[15] = S. cerevisiae deletion strains, locus YJL095W, strain BCK1, active compounds read low
[16] = S. cerevisiae deletion strains, locus YJR066W, strain TOR1, active compounds read low
[17] = S. cerevisiae deletion strains, locus YLR113W, strain HOG1, active compounds read low
[18] = S. cerevisiae deletion strains, locus YNL183C, strain NPR1, active compounds read low
[19] = S. cerevisiae deletion strains, locus YOR231W, strain MKK1, active compounds read low
[20] = S. cerevisiae deletion strains, locus YPL256C, strain CLN2, active compounds read low

Measured: normalized growth

COC(=O)c1cc(OC)c(OC)cc1-n1c(C)ccc1C
inactive: [1] 0.999 | [2] 0.994 | [3] 0.975 | S. cerevisiae deletion strains, locus YDL134C, strain PPH21, active compounds read low 1.03 | S. cerevisiae deletion strains, locus YDR150W, strain NUM1, active compounds read low 0.947 | [4] 1.01 | [5] 0.987 | [6] 1 | [7] 0.999 | S. cerevisiae deletion strains, locus YHR087W, strain rtc3, active compounds read low 0.983 | S. cerevisiae deletion strains, locus YJR043C, strain POL32, active compounds read low 0.985 | S. cerevisiae deletion strains, locus YJR075W, strain HOC1, active compounds read low 0.963 | [8] 1.01 | [9] 0.993 | S. cerevisiae deletion strains, locus YLR058C, strain SHM2 (second series), active compounds read low 0.995 | S. cerevisiae deletion strains, locus YLR085C, strain ARP6, active compounds read low 1.01 | S. cerevisiae deletion strains, locus YLR262C, strain YPT6, active compounds read low 0.957 | S. cerevisiae deletion strains, locus YML094W, strain GIM5, active compounds read low 1 | S. cerevisiae deletion strains, locus YMR219W, strain ESC1, active compounds read low 0.998 | S. cerevisiae deletion strains, locus YMR263W, strain SAP30, active compounds read low 0.91 | [10] 0.948 | [11] 0.983 | S. cerevisiae deletion strains, locus YNL298W, strain CLA4 (second series), active compounds read low 1.02 | S. cerevisiae deletion strains, locus YNL322C, strain KRE1, active compounds read low 0.99 | S. cerevisiae deletion strains, locus YNR030W, strain Alg12, active compounds read low 1.01 | [12] 1 | S. cerevisiae deletion strains, locus YPL055C, strain LGE1, active compounds read low 0.877 | [13] 1 | S. cerevisiae deletion strains, locus YPR135W, strain CTF4, active compounds read low 0.915 | S. cerevisiae strains, strain wild type, active compounds read low 1.01

CC(=O)O[C@@H]1CC2C(C)(C)C(=O)CC[C@]2(C)C2CC[C@]3(C)C(=CC(=O)O[C@H]3c3ccoc3)[C@@]21C (stereo partly drawn)
inactive: [1] 0.988 | S. cerevisiae deletion strains, locus YBR021W, strain FUR4, active compounds read low 0.989 | [2] 0.939 | S. cerevisiae deletion strains, locus YCL029C, strain bik1, active compounds read low 0.985 | S. cerevisiae deletion strains, locus YDL035C, strain GPR1, active compounds read low 0.964 | S. cerevisiae deletion strains, locus YDL074C, strain BRE1, active compounds read low 0.954 | [3] 1 | S. cerevisiae deletion strains, locus YDL185W, strain tfp1, active compounds read low 0.966 | S. cerevisiae deletion strains, locus YDL192W, strain arf1, active compounds read low 0.971 | S. cerevisiae deletion strains, locus YDR101C, strain arx1, active compounds read low 0.959 | S. cerevisiae deletion strains, locus YDR162C, strain NBP2, active compounds read low 0.98 | S. cerevisiae deletion strains, locus YDR318W, strain mcm21, active compounds read low 0.992 | S. cerevisiae deletion strains, locus YDR388W, active compounds read low 0.995 | S. cerevisiae deletion strains, locus YDR502C, strain sam2, active compounds read low 1.01 | [4] 0.972 | S. cerevisiae deletion strains, locus YER110C, active compounds read low 0.978 | S. cerevisiae deletion strains, locus YER155C, strain BEM2, active compounds read low 0.991 | S. cerevisiae deletion strains, locus YER167W, strain BCK2, active compounds read low 0.97 | S. cerevisiae deletion strains, locus YGL078C, strain dbp3, active compounds read low 1.01 | S. cerevisiae deletion strains, locus YGL086W, strain mad1, active compounds read low 0.998 | S. cerevisiae deletion strains, locus YGL248W, strain PDE1, active compounds read low 0.999 | [5] 1.02 | S. cerevisiae deletion strains, locus YGR135W, strain pre9, active compounds read low 1.07 | S. cerevisiae deletion strains, locus YGR252W, strain gcn5, active compounds read low 1.03 | [7] 1.06 | S. cerevisiae deletion strains, locus YHR079C, strain IRE1 (second series), active compounds read low 0.975 | [14] 1.04 | S. cerevisiae deletion strains, locus YHR094C, strain hxt1, active compounds read low 0.991 | S. cerevisiae deletion strains, locus YHR129C, strain ARP1, active compounds read low 0.989 | S. cerevisiae deletion strains, locus YHR200W, strain rpn10, active compounds read low 1 | S. cerevisiae deletion strains, locus YIL066C, strain RNR3, active compounds read low 0.948 | S. cerevisiae deletion strains, locus YIL073C, strain SPO22, active compounds read low 0.977 | S. cerevisiae deletion strains, locus YIL125W, strain kgd1, active compounds read low 0.993 | S. cerevisiae deletion strains, locus YIR030C, strain dcg1, active compounds read low 0.987 | [15] 1.05 and 1.06 | S. cerevisiae deletion strains, locus YJL134W, strain LCB3, active compounds read low 0.98 | S. cerevisiae deletion strains, locus YJL168C, strain set2, active compounds read low 0.988 | S. cerevisiae deletion strains, locus YJL187C, strain SWE1 (second series), active compounds read low 1.01 | [16] 0.991 | S. cerevisiae deletion strains, locus YKL009W, strain mrt4, active compounds read low 0.976 | S. cerevisiae deletion strains, locus YKL068W, active compounds read low 0.991 | S. cerevisiae deletion strains, locus YKL085W, strain MDH1 (second series), active compounds read low 0.995 | S. cerevisiae deletion strains, locus YKL085W, strain MDH1, active compounds read low 0.995 | [8] 0.983 | S. cerevisiae deletion strains, locus YKR001C, strain vps1, active compounds read low 0.974 | [9] 0.961 | S. cerevisiae deletion strains, locus YLR058C, strain SHM2, active compounds read low 0.979 | S. cerevisiae deletion strains, locus YLR102C, strain apc9, active compounds read low 0.99 | [17] 1.03 | S. cerevisiae deletion strains, locus YLR268W, strain sec22, active compounds read low 0.956 | S. cerevisiae deletion strains, locus YLR371W, strain rom2, active compounds read low 0.967 | S. cerevisiae deletion strains, locus YLR418C, strain cdc73, active compounds read low 1 | S. cerevisiae deletion strains, locus YML016C, strain PPZ1, active compounds read low 0.978 | S. cerevisiae deletion strains, locus YML032C, strain rad52, active compounds read low 0.982 | S. cerevisiae deletion strains, locus YML124C, strain tub3, active compounds read low 0.992 | S. cerevisiae deletion strains, locus YMR078C, strain ctf18, active compounds read low 0.989 | S. cerevisiae deletion strains, locus YMR223W, strain ubp8, active compounds read low 1 | [10] 0.989 | S. cerevisiae deletion strains, locus YNL067W, strain RPL9B, active compounds read low 1.04 | [18] 0.989 | S. cerevisiae deletion strains, locus YNL233W, strain BNI4, active compounds read low 1.03 | S. cerevisiae deletion strains, locus YNL250W, strain rad50, active compounds read low 0.992 | S. cerevisiae deletion strains, locus YNL271C, strain bni1, active compounds read low 0.993 | S. cerevisiae deletion strains, locus YNL298W, strain CLA4, active compounds read low 0.989 | S. cerevisiae deletion strains, locus YNL307C, strain MCK1, active compounds read low 0.982 | S. cerevisiae deletion strains, locus YNR052C, strain pop2, active compounds read low 1.04 | [12] 0.932 | S. cerevisiae deletion strains, locus YOL012C, strain htz1 0.896 | S. cerevisiae deletion strains, locus YOL147C, strain pex11, active compounds read low 0.984 | S. cerevisiae deletion strains, locus YOR061W, strain CKA2, active compounds read low 0.934 | S. cerevisiae deletion strains, locus YOR069W, strain VPS5, active compounds read low 0.996 | S. cerevisiae deletion strains, locus YOR136W, strain idh2, active compounds read low 1 | S. cerevisiae deletion strains, locus YOR144C, strain elg1, active compounds read low 0.997 | S. cerevisiae deletion strains, locus YOR184W, strain ser1, active compounds read low 0.964 | [19] 1.07 | S. cerevisiae deletion strains, locus YOR316C, strain cot1, active compounds read low 0.997 | [13] 0.978 | [20] 1.05 | S. cerevisiae deletion strains, locus YPR119W, strain clb2, active compounds read low 0.992 | S. cerevisiae deletion strains, locus YPR141C, strain kar3, active compounds read low 0.982 | S. cerevisiae deletion strains, locus YPR163C, strain tif3, active compounds read low 0.99 | S. cerevisiae deletion strains, locus YPR167C, strain met16, active compounds read low 0.992 | S. cerevisiae deletion strains, strain wtn01, active compounds read low 0.967

Cc1cccc(C)c1NC(=O)C[N+](C)(C)C
inactive: [1] 1.03 | S. cerevisiae deletion strains, locus YAL040C, strain CLN3, active compounds read low 0.995 | S. cerevisiae deletion strains, locus YCL061C, strain MRC1 (second series), active compounds read low 1 | S. cerevisiae deletion strains, locus YDR363W, strain ESC2, active compounds read low 1.01 | S. cerevisiae deletion strains, locus YER002W, strain NOP16, active compounds read low 1.01 | [5] 0.984 | [6] 1 | [11] 1.01 | S. cerevisiae deletion strains, locus YNL175C, strain NOP13, active compounds read low 0.993 | S. cerevisiae deletion strains, locus YNL197C, strain WHI3, active compounds read low 0.989 | S. cerevisiae deletion strains, locus YNL224C, strain SQS1, active compounds read low 1.01 | S. cerevisiae deletion strains, locus YOR083W, strain WHI5 (second series), active compounds read low 1.02

CC[N+](CC)(CC(=O)Nc1c(C)cccc1C)Cc1ccccc1
inactive: [7] 0.962 | [14] 0.878 | [15] 0.916 | [16] 0.897 | [18] 0.851 | [19] 0.899 | [20] 0.868
active: [17] 0.814
